# Screens from PubChem.
# The list is not random: actives were taken first. Their share in the collection is about 3.2%.
# DYRK1A inh – rat Dyrk1A kinase inhibitors, primary screen, biochemical, single point, plate reader | AID 504441, 2011 | 0.43% of 310,000 active | Dual specificity tyrosine-phosphorylation-regulated kinase 1A (Rattus norvegicus), Q63470 | ADP-Glo luminescence, NFATc1 peptide | inhibition, % at 12.5 µM; in the data active = inhibition above about 50%
# esBAF inh – Bmi1 luciferase reporter increase in mESCs, primary screen, esBAF inhibitor project, mouse ES cells, Bmi1 luciferase knock-in, single point. 24 h; 100% = twice the neutral-well signal. reporter increase, % at 12.5 µM. 2% of 350,000 active. AID 602393, 2012; in the data active = activation above about 40%;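 also: a rise in the Bmi1 reporter signal indicates esBAF inhibition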
# SMARCA2 act – SMARCA2 (BRM) function activators, primary screen, cell-based, luminescence, high throughput | MG213 cells, MMTV-luciferase reporter, dexamethasone, overnight | activation, % at 9.1 µM | 1% of 370,000 active | AID 652017, 2013; in the data active = activation above about 7.8%
# CDK5 p35 inh – inhibitors of human CDK5/p35 kinase, primary screen, biochemical, single concentration. Cyclin-dependent kinase 5 (Homo sapiens) + Cyclin-dependent kinase 5 activator 1 (Homo …. Recombinant CDK5/p35, ADP-Glo luminescence, 60 min. inhibition, % at 10 µM. 0.01% of 330,000 active. AID 488839, 2010;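 active = highest replicate inhibition of at least 50% and at least 75% of replicates reaching 50%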
# dFosB activator – activators of delta FosB homodimer, primary screen, biochemical, fluorescence polarization, TAMRA-CDK5 oligo, single point | purified delta FosB; percent of positive-control signal above neutral wells | 0.99% of 340,000 active | activation, % at 25 µM | AID 493131, 2011;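 active = mean activation above about 17%, with every replicate also reaching it, limit read from the data, passing the limit was not always enough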
# Target sequence (P13346 whole entry, looked up): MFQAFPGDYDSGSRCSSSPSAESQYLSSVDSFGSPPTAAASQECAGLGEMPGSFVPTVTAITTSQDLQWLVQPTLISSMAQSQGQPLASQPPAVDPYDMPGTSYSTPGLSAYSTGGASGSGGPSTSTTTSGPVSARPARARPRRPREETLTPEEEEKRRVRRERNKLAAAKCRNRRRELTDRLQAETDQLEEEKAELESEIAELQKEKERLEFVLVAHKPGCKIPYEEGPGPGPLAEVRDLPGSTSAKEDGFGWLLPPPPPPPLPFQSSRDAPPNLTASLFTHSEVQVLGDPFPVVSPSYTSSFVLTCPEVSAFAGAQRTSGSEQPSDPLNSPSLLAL
# Rtt109 Vps75 – inhibitors of C. albicans Rtt109/Vps75 HAT, primary screen, biochemical, ThioGlo CoA-SH fluorescence, plate reader | purified Rtt109/Vps75, 4 h | AID 540336, 2011 | Histone acetyltransferase RTT109 (Candida albicans (strain SC5314 / ATCC MYA-2876)), … | inhibition, % at 34.9 µM | 0.16% of 330,000 active;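 active = inhibition of at least 50% in every replicate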
# SMARCA2 act conf – SMARCA2 (BRM) function activators, confirmation, cell-based, luminescence, triplicate. activation, % at 9.1 µM. MG213 cells, MMTV-luciferase with dexamethasone, overnight; MG213 cells expressing E1A, Rb sequestered; DMSO wells 0%, reference activator 100%. 30% of 3,500 active. shares compounds with SMARCA2 act;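 active = activation above its plate's cutoff, the mean activation of tested wells plus 3 SD, cut at about 7.9% in these data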
# VP16 Luc act – GAL4-VP16 luciferase reporter activation, counter-screen for SMARCA2 (BRM) activator project, cell-based, pG5luc, luminescence, high throughput | shares compounds with SMARCA2 act | HEK293 GAL4-VP16 pG5luc reporter; scaled: DMSO wells 0%, SAHA wells 100% | activation, % at 9.1 µM | 41% of 3,500 active | AID 686939, 2013;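 active = activation above the solvent-only control well mean plus 3 SD, averaged across control plates, cut at about 5.2% in these data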
# Hits are given with their value; . = inactive; ? = inconclusive; / = no result given.
SMILES,DYRK1A inh,esBAF inh,SMARCA2 act,CDK5 p35 inh,dFosB activator,Rtt109 Vps75,SMARCA2 act conf,VP16 Luc act
C[C@@H]1CN([C@H](C)CO)C(=O)c2cccc(NS(=O)(=O)c3ccc(F)cc3)c2O[C@@H]1CN(C)C(=O)Nc1ccc2c(c1)OCO2,/,.,/,/,/,/,/,/
CN1C(=O)c2cc(NC(=O)c3cccc(F)c3)ccc2OC[C@H]2O[C@H](CC(=O)Nc3ccccc3)CC[C@H]21,/,.,/,/,/,/,/,/
C[C@H]1CN([C@@H](C)CO)C(=O)c2cc(NC(=O)CCCN(C)C)ccc2O[C@H]1CN(C)S(=O)(=O)c1ccccc1,/,.,/,/,/,/,/,/
CC1CCCCN1C(=O)c1cc(-c2ccc3c(c2)OCO3)on1 (configuration not stated),.,.,9.2,.,.,.,.,12.1
CC(C)c1ccc(/C=N/NC(=O)c2c(Cl)cnn2C)cc1,.,/,11,.,.,.,15,.
O=c1c(-c2ccc3c(c2)OCCO3)coc2cc(O)cc(O)c12,.,.,.,.,.,.,/,/
C[C@@H]1CN([C@@H](C)CO)C(=O)c2cc(-c3cccc(F)c3)cnc2O[C@@H]1CN(C)C(=O)c1cnccn1,/,.,/,/,/,/,/,/
O=C(C[C@H]1C[C@@H]2c3cc(NC(=O)NC4CCCC4)ccc3O[C@@H]2[C@H](CO)O1)NCCc1ccccc1,/,.,/,/,/,/,/,/
CCCNC(=O)Nc1ccc2c(c1)C(=O)N(C)C[C@H](OC)[C@@H](C)CN(C(=O)C1CC1)[C@@H](C)CO2,/,.,/,/,/,/,/,/
CCC(C)c1ccc(OCCN2CCCC2)cc1 (configuration not stated),.,.,9.2,.,.,/,.,.
O=C(Nc1ccc(Nc2ccccc2)cc1)c1cccc(F)c1,.,?,9.0,.,.,.,.,6.7
Nc1cc(=O)[nH]c(SCc2nnnn2-c2ccc(Cl)cc2)n1,.,.,9.4,.,.,.,.,.
Nc1nccnc1C(=O)N/N=C/c1ccco1,.,/,9.6,.,.,.,.,.
O=C(N[C@@H]1CC[C@H](CCNS(=O)(=O)c2ccccc2Cl)O[C@H]1CO)c1ccc(F)cc1,/,.,/,/,/,/,/,/
N#Cc1ccsc1NC(=O)CSc1nnc(-c2ccccc2)o1,.,.,19,.,.,.,.,.
COC(=O)c1c(NC(=O)CSc2ncnc3c2cnn3-c2ccccc2Cl)sc2c1CCCC2,.,/,.,.,.,.,/,/
Cc1ccc2c(c1)sc[n+]2Cc1ccccc1,.,54,10,.,.,.,.,7.8
COC(=O)c1cc(C(=O)OC)cc(-n2c(C)cc(C(=O)COC(=O)CNS(=O)(=O)c3ccc(C)cc3)c2C)c1,.,/,8.0,.,.,.,.,.
CN(C)c1ccc(/C=C2\CCCc3c2nc2ccccc2c3C(=O)O)cc1,.,59,9.6,.,.,.,.,5.5
COc1ccc(C)cc1Nc1nc(-c2ccccc2O)nc2ccccc12,.,.,.,.,.,.,/,/
CC1(C)Cc2c(sc(NC(=O)c3ccc4ncsc4c3)c2C(N)=O)C(C)(C)N1,.,/,8.5,.,.,.,13,8.0
O=C(C[C@@H]1C[C@H]2c3cc(NC(=O)NC4CCCC4)ccc3O[C@H]2[C@H](CO)O1)NCc1ccc(Oc2ccccc2)cc1,/,.,/,/,/,/,/,/
C/C(=N\NC(=O)c1ccc2c(c1)OCO2)c1ccc(NC(=O)CCCC(=O)O)cc1,.,.,8.3,.,.,.,.,.
O=C(Cc1ccncc1)NCC[C@@H]1CC[C@@H](NC(=O)C2CCC2)[C@H](CO)O1,/,.,/,/,/,/,/,/
O=C(C[C@@H]1CC[C@@H]2[C@H](COC[C@H](O)CN2C(=O)Nc2cccc(Cl)c2)O1)N1CCCCC1,/,.,/,/,/,/,/,/
SMILES,DYRK1A inh,esBAF inh,SMARCA2 act,CDK5 p35 inh,dFosB activator,Rtt109 Vps75,SMARCA2 act conf,VP16 Luc act
CCc1ccccc1OCC(=O)OCC(=O)Nc1cc(C)on1,.,.,8.3,.,.,.,.,.
CCOC(=O)C1CCN(C(=O)Cn2cnc3sc(C)c(S(=O)(=O)N4CCC(C)CC4)c3c2=O)CC1,.,.,8.1,.,.,.,.,.
Cc1cc(NC(=O)c2c(F)cccc2Cl)no1,.,/,.,.,.,/,/,/
CO[C@H]1CN(C)C(=O)c2cc(NC(=O)c3ccccc3F)ccc2OC[C@@H](C)N(C(=O)c2ccccc2F)C[C@@H]1C,/,.,/,/,/,/,/,/
CCOc1ccc(C2=C(C=C(C#N)C#N)C(c3ccccc3)c3ccccc3O2)cc1 (configuration not stated),.,/,.,.,.,.,/,/
COc1ccc(CN(C)C[C@@H]2Oc3ccc(NC(=O)C4CC4)cc3CC(=O)N([C@H](C)CO)C[C@@H]2C)cc1,/,.,/,/,/,/,/,/
O=C(COc1ccccc1CNCc1ccccc1)Nc1ccccc1,.,.,9.9,.,.,.,.,.
COc1ccc(Nc2nc(C)c(-c3ccccc3)s2)cc1,.,/,11,.,.,.,.,5.9
Cc1cc(C(=O)c2cccs2)c(N)s1,/,.,8.9,.,.,.,.,.
COCC(=O)Nc1ccc2c(c1)C(=O)N(C)[C@H]1CC[C@@H](CC(=O)NCc3ccccc3)O[C@@H]1CO2,/,.,/,/,/,/,/,/
